Experimental findings from PubChem BioAssay (NCI) are described below.

The structures appear in SMILES notation. Values joined by “and” are separate entries in the source; they are usually repeats but may differ in a detail not shown here. Equal values may be shown once. The panel holds about 79,000 compounds, 15% with a hit somewhere; the sample as a whole holds those more often. Values without a mark were called inactive. Active and inactive are the calls of the source. Cut-off read from the data, not from the text of the source: active = growth inhibition above about 70%; inactive = the rest.

A short description of test [1]: NCI Yeast Anticancer Drug Screen. Data for the rad50 strain (AID 155).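 Note: 0% = growth of vehicle-only cultures of the same strain.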 The conditions noted are these: S. cerevisiae rad50 strain growth inhibition; at 50.0 µM; hits give high values. Put shortly:
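DNA repair mutant yeast, compound exposure, growth read-out; inhibition is taken relative to vehicle.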

A short description of test [2]: NCI Yeast Anticancer Drug Screen. Data for the mec2-1 strain (AID 157). The settings on record: S. cerevisiae mec2-1 strain, at 50.0 µM, hits give high values. An outline of the steps: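 Using mec2-1 yeast: add compound, measure growth, express inhibition versus vehicle-treated cultures.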
A short description of test [3]: NCI Yeast Anticancer Drug Screen. Data for the sgs1 mgt1 strain (AID 161).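 Note: 0% = growth of cultures given vehicle only.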 The settings on record: S. cerevisiae sgs1 mgt1 strain, at 50.0 µM, hits give high values. Put shortly: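 Growth of a repair-deficient yeast mutant was monitored after compound treatment and expressed as inhibition relative to vehicle-treated cultures.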
The nature of test [4]: NCI Yeast Anticancer Drug Screen. Data for the cln2 rad14 strain (AID 165).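 Note: 0% = growth equal to vehicle treated cultures.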 The conditions noted are these: S. cerevisiae cln2 rad14 strain, at 50.0 µM, hits give high values. An outline of the steps:
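Yeast strain cln2 rad14, bearing defects in cell cycle control and DNA repair, serves as the test system; values reflect growth inhibition compared with vehicle.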

The nature of test [5]: NCI Yeast Anticancer Drug Screen. Data for the bub3 strain (AID 167). The settings on record: S. cerevisiae bub3 mutant strain, at 50.0 µM, hits give high values. Put shortly:
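In this screen, a yeast mutant lacking normal mitotic checkpoint function is challenged with compound. Relative growth versus vehicle gives the inhibition value.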

Test [6] can be described thus: NCI Yeast Anticancer Drug Screen. Data for the mlh1 rad18 strain (AID 175). The conditions noted are these: S. cerevisiae mlh1 rad18 strain growth inhibition; at 50.0 µM; hits give high values. An outline of the steps: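 Steps: expose repair-defective yeast to compound; measure growth; express inhibition against vehicle-treated controls.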

Consider `CC12CCC(O)CC1CCC1C2CCC2(C)C(C3=CC(=O)OC3)CCC12O` (stereo not drawn), for which the growth inhibition is -42.8% in test [1]; -33.6% in test [2]; -18.8% in test [3]; -10.2% in test [4]; -23.2% in test [5]; -20.1% in test [6].

Take `O=[N+]([O-])O.[NH-]C1CCCCC1[NH-].[NH-]C1CCCCC1[NH-].[OH-].[OH-].[Pt+4].[Pt+4]` (stereo not drawn): the growth inhibition in test [1] was 49.8%; in test [2], -4.8%; in test [3], -29.3%; in test [4], -5.45%; in test [5] it was -41%; in test [6] it was 30.2%.

As for `O=NNc1ncc(Cl)cc1Cl`, the growth inhibition is 4.9% in test [1]; -23.8% in test [2]; -6.05% in test [3]; -4.7% in test [4]; 14.2% in test [5]; 8.65% in test [6].

As to `CCCCCCN1C(C)C1C(C)C` (stereo not drawn), the growth inhibition is 5.7% in test [1]; 12.2% in test [2]; 2.25% in test [3]; -3.8% in test [4]; -4.15% in test [5]; 1.6% in test [6].

Turning to `O=[N+]([O-])c1cccc2c([N+](=O)[O-])cccc12`, the growth inhibition in test [1] was 3.6%; in test [2], 5.2%; in test [3] it was -1.15%; in test [4], -4.85%; in test [5], -0.7%; in test [6], 0.05%.

Consider `O=C(CC(=O)C(=O)Nc1ccccc1)CC(c1ccccc1)c1c(O)c2ccccc2oc1=O` (stereo not drawn), for which the growth inhibition in test [1] was 9%; in test [2] it was 5.3%; in test [3] it was 26.4%; in test [4], 12.6%; in test [5], 1.4%; in test [6] it was 18.5%.

Take `O=[N+]([O-])c1cccc(/C=C/C=C/c2ccc(Cl)c(S(=O)(=O)F)c2)c1`: the growth inhibition in test [1] is 7.95%; in test [2] it was 14.4%; in test [3], -39.5%; in test [4], 6.5%; in test [5], 9.05%; in test [6] it was -7.1%.

Consider `CC1(C)CCCC(C)(C)N1[P-]C(=O)[P-]N1C(C)(C)CCCC1(C)C.[C-]#[O+].[C-]#[O+].[C-]#[O+].[C-]#[O+].[C-]#[O+].[C-]#[O+].[Fe].[Fe]` (stereo not drawn), for which the growth inhibition was -11.2% in test [1]; 3.65% in test [2]; -2% in test [3]; 13.6% in test [4]; -5.7% in test [5]; 8.45% in test [6].

Regarding `S=C(Nc1ccccc1)Nc1ccc(N(CCCl)CCCl)cc1`, the growth inhibition in test [1] was 17.6%; in test [2], 0%; in test [3], 12.6%; in test [4], -40.8%; in test [5], 10.1%; in test [6], 21.7%.

In the case of `CCC[N+](CCC)(CCC)CCC.[Ni+2].[SH2+]C([SH2+])=Nc1ccccc1.[SH2+]C([SH2+])=Nc1ccccc1`, the growth inhibition was 24.1% in test [1]; 18.9% in test [2]; 9.6% in test [3]; -20.9% in test [4]; 4.7% in test [5]; 30.1% in test [6].

With `CC(Br)([N+](=O)[O-])[N+](=O)[O-]`, the growth inhibition was 14.6% in test [1]; 25.8% in test [2]; 13.9% in test [3]; 39.6% in test [4]; 5.4% in test [5]; 2.8% in test [6].

Consider `CCCCCCCCCCCOP(=O)(OCC)OCC`, for which the growth inhibition was 99.5% (active) in test [1]; 99.8% (active) in test [2]; 99.8% (active) in test [3]; 99.5% (active) in test [4]; 99.7% (active) in test [5]; 99.7% (active) in test [6].

For the molecule `CN1CCC23CC=CCC2C1Cc1ccc([N+](=O)[O-])cc13` (stereo not drawn), the growth inhibition is -4.15% in test [1]; 11.3% in test [2]; 7.25% in test [3]; -3.15% in test [4]; 2.4% in test [5]; 35% in test [6].

In the case of `CC1=CC(=O)C=CC1=Nc1ccc(N(CCCl)CCCl)cc1`, the growth inhibition in test [1] was 22.4%; in test [2], 11.2%; in test [3] it was 6.65%; in test [4], 2.95%; in test [5], -1.45%; in test [6], -5.25%.

Consider `O=c1[nH]c2ccccc2c(=O)n1-c1ccccc1`, for which the growth inhibition in test [1] was -8.1%; in test [2], -4.45%; in test [3], -1.05%; in test [4], -6.05%; in test [5], -2%; in test [6] it was -15.4%.

For `CC(N)c1ccccc1` (stereo not drawn), the growth inhibition is -5.95% and 39.2% in test [1]; -6.55% and 3% in test [2]; 11% and 28% in test [3]; -23.1% and 17.1% in test [4]; -10.3% and 38.8% in test [5]; 2.8% and 37.6% in test [6].

Take `Nc1ccc(C(=O)Nc2ccc([As](=O)(O)O)cc2)cc1`: the growth inhibition was 4.35% in test [1]; 11.4% in test [2]; 7.8% in test [3]; -17.3% in test [4]; 5.4% in test [5]; 23.9% in test [6].

Consider `CC1(C)C2CC[C@@]1(C)C(=O)C2Br` (stereo partly drawn), for which the growth inhibition is 24.9% in test [1]; 25.6% in test [2]; -1.6% in test [3]; 7.55% in test [4]; 23.9% in test [5]; -8.7% in test [6].

Regarding `CC(=O)O[C@H]1C(=O)[C@@]2(C)C(C(OC(=O)c3ccccc3)[C@]3(O)C[C@H](OC(=O)C(OC(=O)CCCC(=O)NCCCN(C)C)C(NC(=O)c4ccccc4)c4ccccc4)C(C)=C1C3(C)C)C1(OC(C)=O)COC1C[C@@H]2O` (stereo partly drawn), the growth inhibition is -1.1% in test [1]; -0.35% in test [2]; 3.8% in test [3]; -10.3% in test [4]; -0.95% in test [5]; 7.35% in test [6].

On to `CC(C)CCC(=O)OC1CCC2(C)C(=CCC3C4CCC(=O)C4(C)CCC32)C1` (stereo not drawn), for which the growth inhibition was 3.35% in test [1]; 12.1% in test [2]; 5.35% in test [3]; -18.7% in test [4]; -1.9% in test [5]; 13.2% in test [6].

With `CC(=S)N=Cc1c(O)[nH]c(=O)[nH]c1=O`, the growth inhibition is -6.2% in test [1]; -6.8% in test [2]; -10.2% in test [3]; 21.6% in test [4]; -7.55% in test [5]; 9.55% in test [6].

As to `[C-]#[O+].[C-]#[O+].[C-]#[O+].[C-]#[O+].[Cr].c1ccc([PH+](c2ccccc2)c2ccccc2)cc1.c1ccc([PH+](c2ccccc2)c2ccccc2)cc1`, the growth inhibition in test [1] was -4.4%; in test [2] it was 8.05%; in test [3] it was -8.95%; in test [4] it was -3.35%; in test [5] it was -5.4%; in test [6] it was -1.55%.

On to `CC1=CC(C)C/C=C/C2C3OC3(C)C(C)C3C(Cc4c[nH]c5ccccc45)NC(=O)C23C(=O)C=CC(=O)C1O` (stereo not drawn), for which the growth inhibition was 88.4% (active) in test [1]; 92.5% (active) in test [2]; 92.6% (active) in test [3]; 91% (active) in test [4]; 91.3% (active) in test [5]; 92.1% (active) in test [6].
